For some of these results: Results with a measured potency or affinity are listed apart.
Columns and labels:
Design in all cases: scale not given: direction of the effect not stated beside the values
[1] = biological target: Protein translocase subunit SecA (Escherichia coli (strain K12)) (UniProt P10408); assay: Assay to Identify E. coli SecA ATPase Inhibitors; assay type: functional; conditions: 30 µM
[2] = biological target: T1, Ubiquitin-activating enzyme e1, putative (Leishmania donovani (strain BPK282A1)) (UniProt E9BSI1); assay: Leishmania donovani Ubiquitin Activating Enzyme (LdE1); assay type: functional; conditions: 30 µM
T1 sequence (whole entry): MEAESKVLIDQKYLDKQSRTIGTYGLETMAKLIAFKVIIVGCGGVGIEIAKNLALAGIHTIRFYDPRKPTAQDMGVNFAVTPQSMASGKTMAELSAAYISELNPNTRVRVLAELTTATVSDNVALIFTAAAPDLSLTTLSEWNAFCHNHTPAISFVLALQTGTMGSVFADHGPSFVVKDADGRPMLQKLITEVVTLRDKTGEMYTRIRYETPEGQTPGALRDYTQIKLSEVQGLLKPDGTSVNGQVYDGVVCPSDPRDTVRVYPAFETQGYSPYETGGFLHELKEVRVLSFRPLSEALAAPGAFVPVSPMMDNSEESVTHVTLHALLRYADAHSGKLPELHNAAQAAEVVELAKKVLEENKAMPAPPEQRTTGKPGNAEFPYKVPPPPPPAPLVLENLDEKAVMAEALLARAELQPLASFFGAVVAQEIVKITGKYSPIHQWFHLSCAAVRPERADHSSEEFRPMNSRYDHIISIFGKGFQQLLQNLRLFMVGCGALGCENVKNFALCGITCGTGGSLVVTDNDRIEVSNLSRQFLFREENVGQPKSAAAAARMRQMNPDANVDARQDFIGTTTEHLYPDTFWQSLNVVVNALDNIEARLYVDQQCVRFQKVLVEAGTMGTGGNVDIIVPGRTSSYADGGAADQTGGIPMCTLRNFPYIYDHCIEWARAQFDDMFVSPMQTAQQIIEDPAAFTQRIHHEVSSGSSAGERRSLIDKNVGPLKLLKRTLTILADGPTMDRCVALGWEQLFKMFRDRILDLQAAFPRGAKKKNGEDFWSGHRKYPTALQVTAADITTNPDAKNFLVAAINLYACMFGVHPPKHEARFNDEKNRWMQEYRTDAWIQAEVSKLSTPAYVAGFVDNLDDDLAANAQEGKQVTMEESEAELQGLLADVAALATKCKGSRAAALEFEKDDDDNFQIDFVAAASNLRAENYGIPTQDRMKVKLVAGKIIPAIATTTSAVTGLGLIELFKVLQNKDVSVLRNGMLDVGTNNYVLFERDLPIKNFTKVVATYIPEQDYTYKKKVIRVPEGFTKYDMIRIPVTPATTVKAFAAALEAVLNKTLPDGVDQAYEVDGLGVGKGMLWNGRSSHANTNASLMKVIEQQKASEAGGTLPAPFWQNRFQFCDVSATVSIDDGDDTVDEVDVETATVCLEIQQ

[3] = biological target: Sialic acid-binding Ig-like lectin 9 (Homo sapiens) (UniProt Q9Y336); assay: Hs-Siglec9 ALPHAscreen SOP 20170721; conditions: 10 µM
Chain of Sialic acid-binding Ig-like lectin 9 (Homo sapiens) (Q9Y336 whole entry): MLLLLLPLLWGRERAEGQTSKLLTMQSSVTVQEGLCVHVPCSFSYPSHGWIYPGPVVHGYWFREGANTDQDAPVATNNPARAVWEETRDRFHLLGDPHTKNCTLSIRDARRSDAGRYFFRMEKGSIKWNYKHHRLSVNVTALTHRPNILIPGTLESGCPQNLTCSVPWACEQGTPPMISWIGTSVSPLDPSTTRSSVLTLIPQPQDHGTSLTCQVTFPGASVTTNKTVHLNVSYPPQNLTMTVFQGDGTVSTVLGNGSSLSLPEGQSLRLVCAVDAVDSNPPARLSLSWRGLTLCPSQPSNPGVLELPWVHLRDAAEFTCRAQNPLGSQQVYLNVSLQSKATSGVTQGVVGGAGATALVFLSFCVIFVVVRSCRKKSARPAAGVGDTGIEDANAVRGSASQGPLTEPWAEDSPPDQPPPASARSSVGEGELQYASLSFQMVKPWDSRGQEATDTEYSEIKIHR

Trypanosoma cruzi = assay: Trypanosoma cruzi phosphomannomutase and mannose-1-phosphate guanylyltransferase assay; assay type: functional; conditions: 10 µM
[4] = biological target: T2, Arginase-2, mitochondrial (Homo sapiens) (UniProt P78540); assay: in vitro enzyme assay to detect the production of urea directly proportional to the activity of Arginase II; assay type: functional; conditions: 33.3 µM; further: in the data most compounds retested in dose-response had high values
T2 sequence (whole entry): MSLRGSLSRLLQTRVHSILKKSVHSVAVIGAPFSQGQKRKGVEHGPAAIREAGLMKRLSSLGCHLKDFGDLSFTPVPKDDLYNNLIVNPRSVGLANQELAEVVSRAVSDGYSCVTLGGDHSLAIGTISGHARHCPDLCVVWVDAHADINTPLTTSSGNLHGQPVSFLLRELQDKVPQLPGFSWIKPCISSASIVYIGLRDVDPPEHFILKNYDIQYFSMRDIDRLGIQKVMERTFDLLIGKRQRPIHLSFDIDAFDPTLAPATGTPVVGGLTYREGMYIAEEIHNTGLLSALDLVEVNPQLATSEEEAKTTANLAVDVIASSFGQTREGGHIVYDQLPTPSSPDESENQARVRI

[5] = biological target: T3, Proteasome subunit beta (Trypanosoma cruzi) (UniProt O96673); assay: Trypanosoma cruzi proteasome chymotrypsin-like activity (TcProtChymo) assay.; further: in the data most compounds retested in dose-response had high values; assay type: functional; conditions: 9.37 µM
T3 sequence (whole entry): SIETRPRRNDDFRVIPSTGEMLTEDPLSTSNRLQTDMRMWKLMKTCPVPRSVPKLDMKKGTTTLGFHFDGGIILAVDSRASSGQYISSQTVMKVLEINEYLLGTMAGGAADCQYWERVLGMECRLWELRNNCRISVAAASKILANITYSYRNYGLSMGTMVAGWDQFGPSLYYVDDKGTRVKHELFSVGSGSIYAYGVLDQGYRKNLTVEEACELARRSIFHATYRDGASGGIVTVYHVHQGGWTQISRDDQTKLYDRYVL

Homo sapiens = species on record: Homo sapiens; assay: To identify inhibition of the IFN signalling (Jak-Stat) pathway via expression of an eGFP reporter gene under the control of an IFN-stimulated response element (ISRE) containing MxA promoter.; assay type: functional; conditions: 30 µM
[6] = biological target: T4, Tyrosyl-tRNA synthetase, putative (Trypanosoma cruzi (strain CL Brener)) (UniProt Q4DSP6); assay: Trypanosoma cruzi tyrosyl tRNA synthetase (TcYRS) _High Tyrosine SOP; assay type: functional; conditions: 30 µM; further: in the data most compounds retested in dose-response had high values
T4 sequence (whole entry): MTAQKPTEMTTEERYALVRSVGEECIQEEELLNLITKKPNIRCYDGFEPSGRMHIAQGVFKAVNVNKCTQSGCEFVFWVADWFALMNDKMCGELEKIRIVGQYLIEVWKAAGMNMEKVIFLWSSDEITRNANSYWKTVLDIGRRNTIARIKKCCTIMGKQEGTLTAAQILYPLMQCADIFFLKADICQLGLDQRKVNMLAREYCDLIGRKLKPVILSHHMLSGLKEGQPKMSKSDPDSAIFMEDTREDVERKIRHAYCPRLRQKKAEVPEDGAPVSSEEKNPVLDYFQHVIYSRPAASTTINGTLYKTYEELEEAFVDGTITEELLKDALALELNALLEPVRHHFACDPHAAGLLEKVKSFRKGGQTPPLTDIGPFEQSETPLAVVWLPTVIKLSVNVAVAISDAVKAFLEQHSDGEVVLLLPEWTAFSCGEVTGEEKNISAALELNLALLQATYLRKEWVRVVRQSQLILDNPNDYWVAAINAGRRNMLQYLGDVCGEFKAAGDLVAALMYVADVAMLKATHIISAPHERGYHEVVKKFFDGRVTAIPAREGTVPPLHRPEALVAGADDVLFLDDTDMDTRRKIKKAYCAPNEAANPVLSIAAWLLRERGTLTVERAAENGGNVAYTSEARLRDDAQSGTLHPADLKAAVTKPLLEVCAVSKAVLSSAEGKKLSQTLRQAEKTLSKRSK

[7] = biological target: T4, Tyrosyl-tRNA synthetase, putative (Trypanosoma cruzi (strain CL Brener)); assay: Trypanosoma cruzi tyrosyl tRNA synthetase (TcYRS) SOP; assay type: functional; conditions: 30 µM
[8] = biological target: Chromo domain-containing protein 1 (Saccharomyces cerevisiae (strain ATCC 204508 / S288c) (Baker's yeast)) (UniProt P32657); assay: ScCHD-1 Enzyme Inhibition Assay; assay type: functional; conditions: 30 µM; further: in the data most compounds retested in dose-response had high values
Chain of Chromo domain-containing protein 1 (Saccharomyces cerevisiae (strain ATCC 204508 / S288c) (Baker's yeast)) (P32657 whole entry, the tested form may be a part): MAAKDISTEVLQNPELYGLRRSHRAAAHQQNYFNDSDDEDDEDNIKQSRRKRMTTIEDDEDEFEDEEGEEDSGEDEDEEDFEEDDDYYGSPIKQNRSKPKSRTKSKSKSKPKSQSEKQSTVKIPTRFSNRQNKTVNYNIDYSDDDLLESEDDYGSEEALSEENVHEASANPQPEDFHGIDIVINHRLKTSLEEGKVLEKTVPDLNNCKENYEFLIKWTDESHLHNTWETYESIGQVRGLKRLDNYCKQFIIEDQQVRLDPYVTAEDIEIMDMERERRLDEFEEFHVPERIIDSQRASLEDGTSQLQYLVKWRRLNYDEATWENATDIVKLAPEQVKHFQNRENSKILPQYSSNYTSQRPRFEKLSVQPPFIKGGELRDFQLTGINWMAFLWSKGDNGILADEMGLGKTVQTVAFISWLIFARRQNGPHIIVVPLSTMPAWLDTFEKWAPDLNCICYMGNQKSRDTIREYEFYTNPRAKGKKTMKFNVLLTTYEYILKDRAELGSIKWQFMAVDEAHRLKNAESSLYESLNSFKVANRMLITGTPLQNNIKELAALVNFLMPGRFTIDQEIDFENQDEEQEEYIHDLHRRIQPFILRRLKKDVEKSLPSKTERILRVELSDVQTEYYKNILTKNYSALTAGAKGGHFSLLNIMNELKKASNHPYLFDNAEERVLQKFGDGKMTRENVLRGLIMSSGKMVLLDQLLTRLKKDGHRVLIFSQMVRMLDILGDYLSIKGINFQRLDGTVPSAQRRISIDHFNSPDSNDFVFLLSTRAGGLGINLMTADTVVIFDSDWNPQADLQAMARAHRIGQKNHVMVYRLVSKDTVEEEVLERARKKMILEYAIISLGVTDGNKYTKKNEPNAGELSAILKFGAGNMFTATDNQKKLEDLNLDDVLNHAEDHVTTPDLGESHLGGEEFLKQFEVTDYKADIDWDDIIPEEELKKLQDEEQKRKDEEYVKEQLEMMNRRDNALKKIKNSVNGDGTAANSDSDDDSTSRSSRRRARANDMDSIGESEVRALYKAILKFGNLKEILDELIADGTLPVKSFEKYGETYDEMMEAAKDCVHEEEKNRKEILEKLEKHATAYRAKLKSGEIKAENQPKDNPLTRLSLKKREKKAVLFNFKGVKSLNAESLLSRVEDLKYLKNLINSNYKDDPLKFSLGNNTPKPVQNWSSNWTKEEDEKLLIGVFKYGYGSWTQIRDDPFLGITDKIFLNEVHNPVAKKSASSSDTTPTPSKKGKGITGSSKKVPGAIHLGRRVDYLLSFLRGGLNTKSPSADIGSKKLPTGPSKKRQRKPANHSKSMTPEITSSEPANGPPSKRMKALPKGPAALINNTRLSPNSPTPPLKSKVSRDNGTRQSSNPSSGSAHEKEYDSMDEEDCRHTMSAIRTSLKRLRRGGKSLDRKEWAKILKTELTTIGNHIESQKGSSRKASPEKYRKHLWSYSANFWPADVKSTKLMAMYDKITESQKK

Chain of Protein translocase subunit SecA (Escherichia coli (strain K12)) (P10408 whole entry): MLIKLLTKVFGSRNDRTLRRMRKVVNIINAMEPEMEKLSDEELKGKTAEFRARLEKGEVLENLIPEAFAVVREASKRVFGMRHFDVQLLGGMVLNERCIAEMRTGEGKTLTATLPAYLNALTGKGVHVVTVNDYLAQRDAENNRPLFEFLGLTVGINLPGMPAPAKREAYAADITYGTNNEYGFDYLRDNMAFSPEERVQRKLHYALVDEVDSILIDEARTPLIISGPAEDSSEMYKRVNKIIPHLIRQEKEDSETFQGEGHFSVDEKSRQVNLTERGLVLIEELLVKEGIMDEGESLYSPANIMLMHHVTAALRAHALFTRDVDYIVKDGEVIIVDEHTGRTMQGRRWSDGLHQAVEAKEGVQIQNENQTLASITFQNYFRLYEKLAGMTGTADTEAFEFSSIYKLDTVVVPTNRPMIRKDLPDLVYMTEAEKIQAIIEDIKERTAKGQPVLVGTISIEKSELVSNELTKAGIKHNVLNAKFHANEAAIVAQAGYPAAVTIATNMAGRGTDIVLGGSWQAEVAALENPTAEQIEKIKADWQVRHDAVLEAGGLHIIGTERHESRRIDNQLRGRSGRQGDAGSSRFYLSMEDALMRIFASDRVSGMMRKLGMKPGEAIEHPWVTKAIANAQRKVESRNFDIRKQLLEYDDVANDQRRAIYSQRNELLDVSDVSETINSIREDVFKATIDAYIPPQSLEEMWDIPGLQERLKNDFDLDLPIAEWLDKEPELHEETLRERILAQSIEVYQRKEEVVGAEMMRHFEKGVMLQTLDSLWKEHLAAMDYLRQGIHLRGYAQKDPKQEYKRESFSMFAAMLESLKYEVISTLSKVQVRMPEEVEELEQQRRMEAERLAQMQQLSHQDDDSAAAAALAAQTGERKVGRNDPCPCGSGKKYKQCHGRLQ

O=C(Cn1c(=O)nc2n1C(=O)N(c1ccccc1)C2)Nc1ccccc1
Percent Effect [1]: -6.94%
Percent Effect [2]: 16.2%
Percent Effect [3]: 9.15%
Percent Effect (Trypanosoma cruzi): 2.23%
Percent Effect [4]: 24.8%
Percent Effect [5]: 23.6%
Percent Effect (Homo sapiens): 5.58%
Percent Effect [6]: 6.92%
Percent Effect [7]: 14.6%
Percent Effect [8]: 75.6%

Cc1cc(C2CCCN(C(=O)c3c(C)nn4cccnc34)C2)n[nH]1 (stereo not given)
Percent Effect [1]: -3.7%
Percent Effect [2]: 8%
Percent Effect [3]: 6.1%
Percent Effect (Trypanosoma cruzi): -2.21%
Percent Effect [4]: 0.444%
Percent Effect [5]: 6.7%
Percent Effect (Homo sapiens): 9.89%
Percent Effect [6]: 2.63%
Percent Effect [7]: 5.13%
Percent Effect [8]: -4.49%

Cc1noc(C)c1CC(=O)OCC(=O)N1CCc2sccc2C1
Percent Effect [1]: -3.42%
Percent Effect [2]: 18.7%
Percent Effect [3]: 0.304%
Percent Effect (Trypanosoma cruzi): 0.201%
Percent Effect [4]: -3.99%
Percent Effect [5]: 14.3%
Percent Effect (Homo sapiens): 12.1%
Percent Effect [6]: 6.84%
Percent Effect [7]: 23.1%
Percent Effect [8]: -8.07%

COc1ccc(F)cc1C(C)NC(=O)Cn1ccc(=O)n(C)c1=O (stereo not given)
Percent Effect [1]: 2.28%
Percent Effect [2]: 13%
Percent Effect [3]: 2.06%
Percent Effect (Trypanosoma cruzi): 2.05%
Percent Effect [4]: 5.94%
Percent Effect [5]: 9.82%
Percent Effect (Homo sapiens): -0.632%
Percent Effect [6]: 9.8%
Percent Effect [7]: 21.2%
Percent Effect [8]: -4.5%

CC1(C)OCC(CNC(=O)c2cnn(-c3cc(Cl)ccc3Cl)c2N)O1 (stereo not given)
Percent Effect [1]: 3.78%
Percent Effect [2]: 9.33%
Percent Effect [3]: -9.42%
Percent Effect (Trypanosoma cruzi): -1.97%
Percent Effect [4]: 3.98%
Percent Effect [5]: 17.1%
Percent Effect (Homo sapiens): 11.8%
Percent Effect [6]: 0%
Percent Effect [7]: 7.5%
Percent Effect [8]: -20.1%

O=C(CC1CC1)N1C[C@@H]2CCN(c3cnccn3)C[C@@H]2C1
Percent Effect [1]: -1.69%
Percent Effect [2]: 14.3%
Percent Effect [3]: 4.05%
Percent Effect (Trypanosoma cruzi): 1.69%
Percent Effect [4]: 0.913%
Percent Effect [5]: 5.06%
Percent Effect (Homo sapiens): 16.8%
Percent Effect [6]: 5.8%
Percent Effect [7]: 15%
Percent Effect [8]: -3.72%

Cc1ccc(NC(=O)C(C)N2CCCN(c3nccs3)CC2)c(C)c1 (stereo not given)
Percent Effect [1]: -1.1%
Percent Effect [2]: 15.4%
Percent Effect [3]: -3.51%
Percent Effect (Trypanosoma cruzi): -1.41%
Percent Effect [4]: 4.51%
Percent Effect [5]: 14.1%
Percent Effect (Homo sapiens): 8.08%
Percent Effect [6]: 2.39%
Percent Effect [7]: 6.02%
Percent Effect [8]: -0.819%

CCOCCN1CCCC(c2cc(C(N)=O)[nH]n2)C1 (stereo not given)
Percent Effect [1]: -1.61%
Percent Effect [2]: 0%
Percent Effect [3]: 5.24%
Percent Effect (Trypanosoma cruzi): -4.22%
Percent Effect [4]: 3.99%
Percent Effect [5]: 8.06%
Percent Effect (Homo sapiens): 13.9%
Percent Effect [6]: 3.68%
Percent Effect [7]: 7.69%
Percent Effect [8]: -5.54%

CC(C)(C)c1n[nH]c(C2CN(C(=O)c3ccsc3)CCO2)n1 (stereo not given)
Percent Effect [1]: -1.88%
Percent Effect [2]: 7.69%
Percent Effect [3]: 5.72%
Percent Effect (Trypanosoma cruzi): 0.657%
Percent Effect [4]: 0.82%
Percent Effect [5]: 3.33%
Percent Effect (Homo sapiens): -15.3%
Percent Effect [6]: 2.39%
Percent Effect [7]: 13.2%
Percent Effect [8]: 2.07%

O=C(CCOc1ccc(Cl)cc1)N1CCN(c2cnccn2)CC1
Percent Effect [1]: -5.29%
Percent Effect [2]: 18.2%
Percent Effect [3]: 5.24%
Percent Effect (Trypanosoma cruzi): -0.746%
Percent Effect [4]: 0.615%
Percent Effect [5]: 10.2%
Percent Effect (Homo sapiens): 25.2%
Percent Effect [6]: 9.8%
Percent Effect [7]: 21.2%
Percent Effect [8]: -8.03%

— ChEMBL document CHEMBL3988442, “University of Dundee, Small-Polar-MMV Screening Library” (2021)
